These results are taken from PubChem BioAssay.

Each structure is given as a SMILES string. “And” between values parts separate entries of the source, which are not always exact repeats. Identical values can stand only once. The source made the active and inactive calls.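 How the source made its calls, unless noted: active means inhibition at or above 50% relative to wild type and mutant plate controls; inactive means inhibition below 50%.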

Experiment [1] is described as follows: inhibitors of TNFa-induced NFkB p65 translocation, primary screen, imaging, HUVEC, MLSMR starter and 10KST1 sets (AID 438;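 active means inhibition above 20% together with a positive visual image hit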;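 further: compound added about 3h40 before a 20 min TNFalpha stimulation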;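 on inhibition: signal is the nuclear over cytoplasmic p65 intensity ratio per well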). Conditions: HUVEC TNFa-induced p65 nuclear translocation; cell count: measured here: nuclei count (cytotoxicity indicator), at 2.08 µM; inhibition: at 2 µM, stronger effect = higher value, 0% TNFa-plus-vehicle, 100% no-TNFa wells.
The nature of experiment [2]: reduction of polyQ htt aggregates in cells – imaging, exon1htt(103Q)mCFP cells, high-content imaging, primary screen (AID 483;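 active means visual image review flags a hit and inhibition of aggregation exceeds 20%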;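 further: compound exposure lasted 3 days before fixation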;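 on nuclei count: percent of the per-plate median nuclei count of sample wells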). The note with it: exon1htt(103Q)mCFP cell line, aggregate imaging, at 2 µM; inhibition of aggregation: stronger effect = higher value; nuclei count: measured here: cell count, toxicity.
Experiment [3] can be described thus: endothelial E-selectin expression blockers – imaging, HUVEC, immunofluorescence, MLSMR starter and 10KST1 sets, primary screen (AID 487;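 active means visually confirmed hit in the image check and inhibition above 20%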;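 on inhibition: signal is fraction of cell area covered by stained E-selectin grains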;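 on nuclei count: 100% = median nuclei count of all wells on the same plate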). Conditions: HUVEC TNFalpha-induced E-selectin immunofluorescence imaging, at 2 µM; inhibition: stronger effect = higher value; nuclei count: measured here: cell number, toxicity.
The nature of experiment [4]: Primary imaging screen for DUSP6 inhibitors that restore phospho-Erk in transfected HeLa cells, chemical complementation (AID 609;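 active means compounds giving at least 50% inhibition in the cell-based MKP-3 phosphatase rescue imaging test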;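 on inhibition: phospho-Erk level distribution per well compared with pooled transfected vehicle control wells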). Conditions: HeLa MKP-3 transfected, phospho-Erk imaging KS statistic, at 10 µM, cells stimulated with TPA for 15 min.
In experiment [5] the target is Dual specificity protein phosphatase 6 (Homo sapiens) (UniProt Q16828). The description is as above. The note with it: HeLa MKP-3 transfected, phospho-Erk imaging KS statistic; at 10 µM; stronger effect = higher value; cells stimulated with TPA for 15 min.
Chain of Dual specificity protein phosphatase 6 (Homo sapiens) (Q16828 whole entry, looked up): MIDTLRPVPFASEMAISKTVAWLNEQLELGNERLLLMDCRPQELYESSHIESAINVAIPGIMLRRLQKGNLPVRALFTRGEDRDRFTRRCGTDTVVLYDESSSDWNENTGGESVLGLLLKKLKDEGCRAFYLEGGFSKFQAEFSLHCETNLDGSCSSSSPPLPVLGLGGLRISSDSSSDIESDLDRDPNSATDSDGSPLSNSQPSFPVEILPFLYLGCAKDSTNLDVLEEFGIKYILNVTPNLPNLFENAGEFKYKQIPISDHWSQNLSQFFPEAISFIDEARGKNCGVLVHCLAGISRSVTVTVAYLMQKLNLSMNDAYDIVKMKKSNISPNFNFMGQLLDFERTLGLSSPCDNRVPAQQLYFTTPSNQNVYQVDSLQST
The target in experiment [6] is Voltage-gated potassium channel subunit beta-2 (Rattus norvegicus) (UniProt P62483). The experiment in a line: inhibitors of rat Kvbeta2 reductase activity – biochemical, NADPH fluorescence, primary screen (AID 622;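 active means fluorescence slope higher than the sample average by over 3 SD, cut at about -0.22 in these data, passing the limit was not always enough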;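 further: slope of raw intensity against log time taken from 70 to 1610 s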). The note with it: recombinant KvBeta, 4-cyanobenzaldehyde reduction, at 10 µM, stronger effect = higher value.
Chain of Voltage-gated potassium channel subunit beta-2 (Rattus norvegicus) (P62483 whole entry, looked up): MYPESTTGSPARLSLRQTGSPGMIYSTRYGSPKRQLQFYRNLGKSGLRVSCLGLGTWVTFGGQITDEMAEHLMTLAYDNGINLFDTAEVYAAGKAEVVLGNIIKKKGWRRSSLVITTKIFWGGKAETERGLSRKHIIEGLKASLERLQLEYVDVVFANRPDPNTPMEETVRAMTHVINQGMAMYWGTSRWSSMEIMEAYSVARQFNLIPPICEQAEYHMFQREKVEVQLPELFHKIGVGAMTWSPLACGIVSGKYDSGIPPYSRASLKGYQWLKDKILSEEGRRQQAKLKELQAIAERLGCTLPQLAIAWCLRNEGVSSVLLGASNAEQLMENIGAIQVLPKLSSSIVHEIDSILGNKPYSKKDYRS
Experiment [7] has the same target. The experiment in a line: enhancers of rat Kvbeta2 NADPH turnover – biochemical, NADPH fluorescence, primary screen (AID 623;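 active means NADPH fluorescence slope more negative than the mean of all samples by about 3 SD, 99.7% confidence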;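 further: fluorescence intensity change per second fitted from 20 to 320 s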). Conditions: Recombinant KvBeta, NADPH fluorescence decrease slope, 10 min; at 10 µM; stronger effect = lower value.
Experiment [8] addresses Alpha-2C adrenergic receptor (Homo sapiens) (UniProt P18825). Nature of the experiment: compounds altering alpha2C-coupled GIRK flux – cell-based, HEK293 alpha2C/GIRK1/2, thallium flux, primary screen (AID 624;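 active means fluorescence slope after compound addition differing from the mean of all screened samples at 99.7% confidence, in either direction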;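 further: slope of fluorescence ratio to pre-addition baseline per second over 15 to 24 s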). Conditions: thallium flux BTC fluorescence, at 10 µM, actives lie on both sides.
Experiment [9] in a line: inhibitors of larval lipid processing in zebrafish, primary screen, whole organism, PED6 fluorescence, gall bladder and intestine (AID 686;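 active means a full or partial loss of lipid-probe fluorescence in the fish gall bladder, intestine or both, judged by eye; inactive means no fluorescence loss, or compound toxic to the fish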;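 further: larvae 5 to 7 days old with five fish per well; signal comes from phospholipase A2 cleavage of quenched PED6 carried via bile; overnight exposure to compound and PED6 before scoring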). The note with it: Zebrafish larvae PED6 lipid processing, fluorescence scoring; screened at 20 µM (by protocol).
A short description of experiment [10]: loss of swimming-algae plug formation – whole organism, Chlamydomonas reinhardtii, WT vs cilia-less mutant, absorbance, 96-well, primary screen (AID 463189).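 Further: 0% = wild type cc124 cells in DMSO and 100% = ciliumless bld1 mutant cells.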 Conditions: Chlamydomonas reinhardtii gravitaxis, OD600 absorbance, 2 days; at 10 µM; stronger effect = higher value.
Experiment [11] can be described thus: blockers of RIG-like receptor reporter activation – cell-based, Sendai virus stimulus, luciferase, 10K MLSCN set, TLR/RLR signaling modifier project, primary screen (AID 602276;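 active means inhibition at or above 50% at 10 µM; inactive means inhibition below 50%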;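 further: firefly luciferase from ISG56 promoter only with Renilla not read in this screen; 0% = Sendai virus plus DMSO and 100% = medium plus DMSO without virus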). The note with it: HEK293 RL24 IRF3 luciferase reporter, at 10 µM, stronger effect = higher value. For orientation: In a reporter assay the amount or activity of a reporter protein is the signal.

Experiment [12] in a line: TLR3 IRF3 reporter activation blockers – cell-based, poly I:C stimulus, luciferase, 10K MLSCN set, primary screen (AID 602277;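 active means inhibition of the reporter signal at or above 50%; inactive means inhibition below 50%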). Conditions: HEK293-TLR3 RL24 IRF3 luciferase reporter, at 10 µM, stronger effect = higher value.
Where [13] appears, read: measured here: cell density z-score.
The mark [14] stands for this setting: measured here: nuclear c-Myc green intensity z-score.
[15] abbreviates: measured here: nuclear pErk red intensity z-score, stronger effect = higher value.

Chain of Alpha-2C adrenergic receptor (Homo sapiens) (P18825 whole entry, looked up): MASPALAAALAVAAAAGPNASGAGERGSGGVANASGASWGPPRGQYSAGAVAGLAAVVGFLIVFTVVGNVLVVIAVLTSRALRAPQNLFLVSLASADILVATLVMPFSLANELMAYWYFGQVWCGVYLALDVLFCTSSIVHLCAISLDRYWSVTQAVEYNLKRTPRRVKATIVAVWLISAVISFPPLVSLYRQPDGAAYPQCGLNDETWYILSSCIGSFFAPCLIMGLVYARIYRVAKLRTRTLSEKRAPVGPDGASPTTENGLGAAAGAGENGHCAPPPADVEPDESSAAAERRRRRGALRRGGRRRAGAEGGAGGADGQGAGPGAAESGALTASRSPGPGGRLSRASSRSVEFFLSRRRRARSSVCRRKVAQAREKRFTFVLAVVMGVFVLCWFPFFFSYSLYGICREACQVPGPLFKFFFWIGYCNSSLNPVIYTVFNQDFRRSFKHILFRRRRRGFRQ

In the case of `CO[C@H]1C[C@@H]2CC[C@@H](C)[C@@](O)(O2)C(=O)C(=O)N2CCCC[C@H]2C(=O)O[C@H]([C@H](C)C[C@@H]2CC[C@@H](O)[C@H](OC)C2)CC(=O)[C@H](C)C=C(C)[C@@H](O)[C@@H](OC)C(=O)[C@H](C)C[C@H](C)C=CC=CC=C1C`, the cell count in experiment [1] was determined as 629. The inhibition (in general, the relative decrease from the control value, in per cent) in experiment [1] was -23.5% (inactive); in experiment [3] it was -63% (inactive); in [5], 19.2% (inactive); in experiment [10], 44.3% (inactive); in [11] it was 21.8% (inactive); in experiment [12], 43.8% (inactive). Besides, in experiment [2], the inhibition of aggregation was 3.4% (inactive). Further, the nuclei count in experiment [2] was determined as 97%; in experiment [3], 106%. Further, the z-score came to 0.947 in [4] (setting [13]), 0.453 in experiment [4] (setting [14]) and 0.871 in [4] (setting [15]). In experiment [6], the fluorescence slope is -0.462 (inactive). Moreover, the NADPH fluorescence slope in [7] is -3.4e-05 (inactive). Besides, in experiment [8], the slope is 0.00536 (inactive). In experiment [9], the outcome was inactive.

Regarding `Cc1onc(-c2ccccc2)c1C(=O)N[C@@H]1C(=O)N2[C@@H]1SC(C)(C)[C@@H]2C(=O)O`, the cell count in experiment [1] worked out at 638. Moreover, the inhibition in [1] was -3.4% (inactive); in experiment [3] it was -91.9% (inactive); in experiment [5], 25.1% (inactive); in [10], -11.8% (inactive); in experiment [11], -2.42% (inactive); in experiment [12] it was 27.7% (inactive). In [2], the inhibition of aggregation was -5% (inactive). Also, the values for the nuclei count in experiment [2] and in [3] were 102% and 126%, respectively. Also, the values for the z-score in [4] (setting [13]), in experiment [4] (setting [14]) and in experiment [4] (setting [15]) were -0.0512, -0.454 and 0.656, respectively. Further, the fluorescence slope in [6] is -0.532 (inactive). In addition, in experiment [7], the NADPH fluorescence slope was -4.6e-05 (inactive). Also, the slope in experiment [8] is 0.00473 (inactive). For the same compound, the call in [9] was inactive.

`Cc1c(OCC(F)(F)F)ccnc1CS(=O)c1nc2ccccc2[nH]1` (stereo not given): in experiment [1], the cell count is 654. The inhibition was 0.3% (inactive) in experiment [1]; -74.2% (inactive) in experiment [3]; 14.6% (inactive) in [5]; -14.9% (inactive) and -4.97% (inactive) in experiment [10]; -45.4% (inactive) in [11]; -64.9% (inactive) in experiment [12]. Besides, in [2], the inhibition of aggregation is 8.2% (inactive). The nuclei count in experiment [2] was 77.3%; in [3], 98.2%. Further, the z-score is 1.3 in [4] (setting [13]), -0.826 in experiment [4] (setting [14]) and -0.353 in experiment [4] (setting [15]). Further, the fluorescence slope in [6] is -0.466 (inactive). For the same compound, in experiment [7], the NADPH fluorescence slope was -3.7e-05 (inactive). In experiment [8], the slope is 0.00411 (inactive). The outcome in [9] was inactive.

For the compound `CCCC(=O)O[C@]1(C(=O)COC(C)=O)CC[C@H]2[C@@H]3C[C@H](F)C4=CC(=O)C=C[C@]4(C)[C@@]3(F)[C@@H](O)C[C@@]21C`, the cell count in experiment [1] was 642. Also, the inhibition in [1] is -9.3% (inactive); in [3] it was -95.2% (inactive); in experiment [5], -0.493% (inactive); in [10], 9.17% (inactive); in [11] it was 15.9% (inactive); in [12] it was 48.2% (inactive). Further, the inhibition of aggregation in experiment [2] is -34.4% (inactive). Also, the values for the nuclei count in [2] and in [3] were 61.6% and 136%, respectively. Besides, the z-score in experiment [4] (setting [13]) is -0.0756; in experiment [4] (setting [14]), -0.093; in experiment [4] (setting [15]), 0.355. Further, in [6], the fluorescence slope was -0.5 (inactive). Besides, the NADPH fluorescence slope in experiment [7] was -5.5e-05 (inactive). In addition, the slope in [8] is 0.00445 (inactive). Besides, the result in experiment [9] was inactive.

Consider `Nc1nc(F)nc2c1ncn2[C@@H]1O[C@H](CO)[C@@H](O)[C@@H]1O`, for which the cell count in experiment [1] was determined as 526. In addition, the inhibition in experiment [1] was -6.8% (inactive); in [3] it was 5.4% (inactive); in experiment [5], -2.46% (inactive); in [10], -8.17% (inactive); in [11] it was 2.74% (inactive); in experiment [12], 23.7% (inactive). Also, the inhibition of aggregation in experiment [2] was -1.5% (inactive). For the same compound, the nuclei count worked out at 103% in experiment [2] and 106% in experiment [3]. Besides, the z-score is -1.32 in experiment [4] (setting [13]), 0.314 in experiment [4] (setting [14]) and 0.132 in experiment [4] (setting [15]). In [6], the fluorescence slope was -0.491 (inactive). Moreover, in experiment [7], the NADPH fluorescence slope is -3.9e-05 (inactive). Further, the slope in [8] was 0.00434 (inactive). Besides, in experiment [9], the call was inactive.
